Laboratory results taken from ChEMBL document CHEMBL4513216, “Probing the Open Global Health Chemical Diversity Library for Multistage-Active Starting Points for Next-Generation Antimalarials” (ACS Infect Dis, 2020).
Screen size: about 65,000 compounds; about 2,100 (3.2%) showed an effect of 50% or more. The median lay at about -52%. Only a selection was taken, and strong results are over-represented in it overall.

These molecules were tested on Plasmodium falciparum (assay: Screen against P. falciparum Asexual Blood Stage (ABS), at 5uM). Conditions: tested at 5 uM.
Format: functional, Dd2

With `c1cncc(COCc2n[nH]c3c2CN(Cc2ccco2)C3)c1` as the molecule, how does the INHIBITION read?
Its INHIBITION is -89.3%.

`Cc1ccc(C(CNCc2ccc(C#N)cc2)N2CCOCC2)s1` (stereo unspecified) was tested. Which INHIBITION did it give?
Its INHIBITION is 52.3%.

`N#Cc1ccccc1N1CCN(C(=O)NCC(=O)N2CCCC2)CC1` was tested. Which INHIBITION did it give?
Its INHIBITION is -1.82%.

For `Nc1nc(NCCO)cc(N2CCc3c([nH]c4ccccc34)C2)n1`, which INHIBITION is on record?
Its INHIBITION is 61.3%.

How did the INHIBITION turn out when `CC1CN(Cc2ccccc2Cn2cccn2)CCN1C` (stereo unspecified) was run?
Its INHIBITION is 48.4%.

Which INHIBITION does the source give for `c1cnn(CC2CCCN2c2ncnc3ccsc23)c1` (stereo unspecified) here?
Its INHIBITION is -122%.

How did the INHIBITION turn out when `CCC1(CO)CCN(C(=O)c2cc(COc3ccccc3F)[nH]n2)CC1` was run?
Its INHIBITION is -66.6%.

How did the INHIBITION turn out when `Cc1occc1C(=O)N1CCO[C@H]2[C@@H](Oc3ccccn3)CC[C@@H]21` was run?
Its INHIBITION is -73.5%.

`Cc1ncc(CN(C)CC(O)c2cccc(C(F)(F)F)c2)s1` (stereo unspecified) was tested. Which INHIBITION did it give?
The INHIBITION was 54.7%.

With `CCOCCNc1nc(C2CCCC2)nc2c1cnn2C` as the molecule, how does the INHIBITION read?
The INHIBITION was -129%.

How did the INHIBITION turn out when `COc1ccc(F)c(CN2CCCC3(CCN(C(=O)CSC)C3)C2)c1` (stereo unspecified) was run?
Its INHIBITION is -63.5%.

How did the INHIBITION turn out when `CNS(=O)(=O)c1cccc(C(C)NCc2ccc(C)o2)c1` (stereo unspecified) was run?
Its INHIBITION is 23.3%.

`CCn1ccc(-c2cc(NCCCOc3ccccc3C)nc(C)n2)n1` was tested. Which INHIBITION did it give?
Its INHIBITION is -2.89%.

How did the INHIBITION turn out when `Cc1cc2n(n1)CCN(c1nc(N(C)C)nc3c1CCNC3)C2` was run?
Its INHIBITION is 57.8%.

How did the INHIBITION turn out when `CN(C)CC1(O)CCCN(c2nc(-c3ccccc3)no2)CC1` (stereo unspecified) was run?
Its INHIBITION is -61.2%.

`COc1ccc2c(c1)C(NCCc1ncc(C)s1)CCCO2` (stereo unspecified) was tested. Which INHIBITION did it give?
Its INHIBITION is -31.7%.

For `COc1cc(C(C)=O)ccc1OCCNCc1ccco1`, which INHIBITION is on record?
The INHIBITION was 1.68%.

With `O=C(COCCOc1ccccc1)NC1CCN(c2ncccn2)CC1` as the molecule, how does the INHIBITION read?
The INHIBITION was -7.73%.

How did the INHIBITION turn out when `c1ccc(CN2CC[C@@H]3O[C@@H](COCCN4CCCC4)CC[C@@H]32)nc1` was run?
The INHIBITION was -36%.

How did the INHIBITION turn out when `Cn1ccnc1CN(Cc1ccccn1)Cc1ccccc1Cl` was run?
Its INHIBITION is 79.4%.

How did the INHIBITION turn out when `COc1ccc(C[C@H]2CN(c3nnc(C)s3)CC[C@H]2OC)cc1` was run?
Its INHIBITION is -2.98%.

Which INHIBITION does the source give for `COc1ccccc1-c1ccc(C(=O)N2C[C@@H]3CC[C@H]2CN(C)C3)cc1` here?
The INHIBITION was -93.3%.

Which INHIBITION does the source give for `COc1cccc(CCC2CCCN(Cc3ncc[nH]3)C2)c1` (stereo unspecified) here?
Its INHIBITION is 22%.

With `Cn1cc(CN2CCOC3(CCCN(c4cccc(F)c4)C3)C2)cn1` (stereo unspecified) as the molecule, how does the INHIBITION read?
The INHIBITION was -5.32%.

How did the INHIBITION turn out when `CC(=O)N1CC[C@H]2[C@H](C[C@@H](Cn3cncn3)N2c2nccs2)C1` was run?
The INHIBITION was -33.8%.

How did the INHIBITION turn out when `CC(C)NC(=O)C1CN(Cc2ccc(F)cc2)CC12CCOCC2` (stereo unspecified) was run?
The INHIBITION was -23.5%.

How did the INHIBITION turn out when `Cc1cc(C)c(N(CC(O)CNCc2ccco2)S(C)(=O)=O)c(C)c1` (stereo unspecified) was run?
The INHIBITION was 60.7%.

How did the INHIBITION turn out when `Cc1nc(COC[C@@]23CCC[C@@H]2CN(Cc2cnn(C)c2)C3)cs1` was run?
Its INHIBITION is -28.9%.

How did the INHIBITION turn out when `Cc1[nH]c2ccccc2c1CCNc1ncnc2c1CCNCC2` was run?
Its INHIBITION is -68.4%.

With `Oc1cc(C2CCCCN2CC2CC2)nc(-c2ccncc2)n1` (stereo unspecified) as the molecule, how does the INHIBITION read?
The INHIBITION was -48.7%.

Which INHIBITION does the source give for `CCOCC1CN(C(=O)C2CCOCC2)Cc2cnn(C)c21` (stereo unspecified) here?
The INHIBITION was -57.8%.

Which INHIBITION does the source give for `Cc1ccc2[nH]c(CN3CC[C@@H](N4CCN(C)CC4)[C@H](O)C3)c(C)c2c1` here?
The INHIBITION was -41.6%.

Which INHIBITION does the source give for `CCCc1ccc(C(=O)N2Cc3c(Cn4ccnc4)nn(C)c3C2)cc1` here?
Its INHIBITION is -64.1%.

Which INHIBITION does the source give for `CN(C)c1ncc(C2Nc3cc(Cl)ccc3C3=NCCCN32)cn1` (stereo unspecified) here?
Its INHIBITION is -9.81%.

Which INHIBITION does the source give for `CC(C)c1nsc(N2CCCOCC2)n1` here?
The INHIBITION was -47.6%.

Which INHIBITION does the source give for `O=C1NCC2(CCCN(Cc3ccccc3OCCO)C2)O1` (stereo unspecified) here?
The INHIBITION was -55.2%.

How did the INHIBITION turn out when `CC(=O)Nc1ccc(C(=O)N(C)Cc2ccc(F)cc2F)s1` was run?
The INHIBITION was -10.9%.

How did the INHIBITION turn out when `CN1CCO[C@@H]2CN(S(=O)(=O)c3cccs3)CC[C@@H]2C1` was run?
Its INHIBITION is -22.2%.

For `CCC(CC)C(=O)Nc1ccc2oc(=O)n(CCN(C)C)c2c1`, which INHIBITION is on record?
The INHIBITION was 25.5%.

For `O=C(c1cccc(F)c1Cl)N(CCO)CC1CC1`, which INHIBITION is on record?
Its INHIBITION is 9.7%.

How did the INHIBITION turn out when `O=C(CN1CCOC(Cn2cccn2)C1)NCc1ccco1` (stereo unspecified) was run?
Its INHIBITION is -88.2%.

`COc1ccc(COCC(O)CNC(=O)c2ccncc2)cc1` (stereo unspecified) was tested. Which INHIBITION did it give?
Its INHIBITION is -119%.

How did the INHIBITION turn out when `COCCN1CCN(Cc2c(C)noc2C)Cc2cccnc21` was run?
Its INHIBITION is -19.1%.

`CC(C)N(CC1CCCN(CC(N)=O)C1)C(=O)OC(C)(C)C` (stereo unspecified) was tested. Which INHIBITION did it give?
The INHIBITION was -14.8%.

For `CN(C)CCN(C)S(=O)(=O)Cc1ccc(Br)cc1`, which INHIBITION is on record?
Its INHIBITION is 63.7%.

`C[C@@H]1CN(CCOc2ccc(Cl)cc2)CC[C@@]1(O)C1CCOCC1` was tested. Which INHIBITION did it give?
The INHIBITION was -28.8%.

With `Cc1nn(-c2ccccc2)c(C)c1-c1ccnc(N2CCCOCC2)n1` as the molecule, how does the INHIBITION read?
The INHIBITION was -64.7%.

`COc1cc2c(cc1CN1CCc3sccc3C1C)OCO2` (stereo unspecified) was tested. Which INHIBITION did it give?
Its INHIBITION is 69.3%.

With `CC(=O)c1cc(CN2C[C@@H](NS(=O)(=O)N(C)C)[C@H](C(C)C)C2)cs1` as the molecule, how does the INHIBITION read?
Its INHIBITION is 32.8%.

How did the INHIBITION turn out when `CCc1nc(C2CCCN2Cc2nc(C(C)(C)C)no2)no1` (stereo unspecified) was run?
The INHIBITION was -105%.

`Cc1ccc(CN2CCOC3(CCCN(c4cccc(F)c4)C3)C2)o1` (stereo unspecified) was tested. Which INHIBITION did it give?
The INHIBITION was 51.6%.
